Molecules are shown by their SMILES. Compounds without any hit were thinned out: in the full panel of roughly 83,000, 20% have a hit.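 Step 1: grow cells in 96-well plates. Step 2: add test compound at a single concentration. Step 3: incubate 48 h. Step 4: record percent growth.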 Unmarked numbers belong to inactive results. Activity calls are given as the source filed them. Rule for the calls: active = growth percent below 10; inactive = the rest.

In PubChem BioAssay (NCI) one finds growth data, which are given here for eleven molecules.

Common to all, as to experiment: NCI-60 one-dose screen, 48 h (100 = growth as untreated, 0 = no growth, -100 = all killed)
The test system of one test is NCI-H522 lung. Particulars: 10 µM unless noted.
Another test has as its system A549/ATCC NSCLC. The note with it: 10 µM unless noted.
A further test concerns HT29 colon. Particulars: 10 µM unless noted.
Another test relates to SNB-75 CNS. Particulars: 10 µM unless noted.
The next test concerns PC-3 prostate. Particulars: 10 µM unless noted.
A further test has as its system SK-MEL-5 melanoma. Particulars: 10 µM unless noted.
For a further test, the system named is SK-MEL-28 melanoma. The note with it: 10 µM unless noted.
In another test the test system is EKVX NSCLC. Particulars: 10 µM unless noted.
A further test deals with CAKI-1 renal. Particulars: 10 µM unless noted.
For the next test, the system named is SR leukemia. Particulars: 10 µM.
The next test concerns OVCAR-5 ovarian. Particulars: 10 µM unless noted.
In the next test the test system is IGROV1 ovarian. Particulars: 10 µM.
Another test deals with OVCAR-3 ovarian. Particulars: 10 µM unless noted.
A further test deals with MCF7 breast. Particulars: 10 µM unless noted.
The subject of the next test is COLO 205 colon. Particulars: 10 µM.
Another test concerns CCRF-CEM leukemia. Particulars: 10 µM unless noted.
A further test deals with RPMI-8226 leukemia. Particulars: 10 µM unless noted.
The test system of another test is HS 578T breast. The note with it: 10 µM unless noted.

Take `[N-]=[N+]=NC(C(=O)O)c1ccccc1` (stereo not given): the growth was 87.3% in the test on NCI-H522 lung; 95.2% with A549/ATCC NSCLC; 99.1% in the test on HT29 colon; 96.6% in the test with SNB-75 CNS; 112% in the test on PC-3 prostate; 116% in the test on SK-MEL-5 melanoma. In addition, the growth with SK-MEL-28 melanoma was 105%; with EKVX NSCLC, 99.7%; in the test with CAKI-1 renal it was 91.8%; in the test on SR leukemia it was 83.9%; with OVCAR-5 ovarian, 102%; with IGROV1 ovarian, 98%. Besides, the growth in the test with OVCAR-3 ovarian was 118%; in the test with MCF7 breast, 88.2%.
Regarding `COC(=O)C1CC2c3ccccc3C1c1ccccc12` (stereo not given), the growth was 98.2% in the test with A549/ATCC NSCLC; 99.8% in the test with COLO 205 colon; 106% with HT29 colon; 94.5% in the test with SNB-75 CNS; 66.4% with PC-3 prostate; 109% in the test with SK-MEL-28 melanoma. Besides, the growth was 76.5% with CAKI-1 renal; 83.4% in the test with CCRF-CEM leukemia; 93.9% in the test on SR leukemia; 82.1% in the test on RPMI-8226 leukemia; 104% in the test with OVCAR-5 ovarian; 96.6% in the test with IGROV1 ovarian. For the same molecule, the growth is 115% in the test on OVCAR-3 ovarian and 96.5% in the test with MCF7 breast.
Turning to `CCOC(=O)c1cnc(SCc2ccc(Cl)c(Cl)c2)nc1N1CC1`, the growth is 36.7% in the test on NCI-H522 lung; 50% in the test with A549/ATCC NSCLC; 31.2% in the test with HT29 colon; 43.1% with SNB-75 CNS; 51.2% with PC-3 prostate; 88.5% with SK-MEL-28 melanoma. The growth is 69.7% with EKVX NSCLC; 31.1% in the test with CAKI-1 renal; 24.1% in the test on SR leukemia; 82.9% in the test on OVCAR-5 ovarian; 33.7% in the test with IGROV1 ovarian; 54.6% in the test with OVCAR-3 ovarian. Also, the growth in the test with HS 578T breast was 59.3%; in the test with MCF7 breast, 29.3%.
Consider `CC(/C=N/N=C(N)N)=N\N=C(N)N`, for which the growth with NCI-H522 lung is 61.5%; in the test on COLO 205 colon, 55.4%; in the test on HT29 colon it was 65.9%; in the test with SNB-75 CNS it was 63.7%; in the test with PC-3 prostate it was 101%; with SK-MEL-5 melanoma it was 137%. Also, the growth with EKVX NSCLC is 89.8%; with CAKI-1 renal, 57.7%; in the test with CCRF-CEM leukemia, 53%; in the test on SR leukemia it was 70.1%; with RPMI-8226 leukemia it was 74.3%; with OVCAR-5 ovarian, 82.1%. Further, the growth in the test on OVCAR-3 ovarian is 57.7%.
In the case of `Cc1cc(NC(=O)CCc2ccc(N3C(N)=NC(N)=NC3(C)C)cc2)ccc1S(=O)(=O)F`, the growth in the test on NCI-H522 lung was -17.2% (active); in the test with COLO 205 colon, 36%; with HT29 colon, 24.7%; in the test on PC-3 prostate it was -23.4% (active); in the test on SK-MEL-5 melanoma it was 13.9%; in the test with SK-MEL-28 melanoma, 53.9%. The growth with EKVX NSCLC is 58.8%; with CCRF-CEM leukemia, -13% (active); with SR leukemia, -23.7% (active); in the test on RPMI-8226 leukemia, -24.6% (active); in the test on OVCAR-5 ovarian it was 17.9%; with OVCAR-3 ovarian, 71.5%. Further, the growth with HS 578T breast was 74.7%; in the test with MCF7 breast, 14.9%.
Consider `COc1ccc(C(=O)c2ccc([As]=O)cc2)cc1` (stereo not given), for which the growth in the test on NCI-H522 lung was -84.1% (active); in the test on A549/ATCC NSCLC, -71.8% (active); with HT29 colon it was -68.9% (active); in the test with PC-3 prostate it was -86.3% (active); in the test with EKVX NSCLC, -98.1% (active); in the test on CAKI-1 renal, -98.7% (active). Moreover, the growth in the test on CCRF-CEM leukemia was -25.1% (active); in the test with SR leukemia, -23.8% (active); with RPMI-8226 leukemia, -24% (active); with OVCAR-5 ovarian, -84.2% (active); in the test with IGROV1 ovarian, -29.3% (active); with OVCAR-3 ovarian it was -40.4% (active). Further, the growth in the test with HS 578T breast was -1.54% (active); in the test on MCF7 breast, -20.3% (active).
Regarding `CC(C)C1c2ccc(O)cc2Oc2nc(N)c(C#N)c(N)c21` (stereo not given), the growth in the test with NCI-H522 lung was 86.4%; in the test with A549/ATCC NSCLC it was 91.4%; in the test with HT29 colon, 109%; in the test on SNB-75 CNS, 81.4%; in the test with PC-3 prostate, 92.1%; in the test with SK-MEL-5 melanoma it was 91%. Also, the growth is 117% in the test with SK-MEL-28 melanoma; 93.5% with CAKI-1 renal; 94.8% in the test with CCRF-CEM leukemia; 97.1% with SR leukemia; 89.4% in the test with RPMI-8226 leukemia; 104% with OVCAR-5 ovarian. Moreover, the growth in the test with IGROV1 ovarian was 111%; with OVCAR-3 ovarian, 124%; in the test with HS 578T breast, 91.4%; with MCF7 breast, 124%.
With `CN(C)P1(N(C)C)=NP(N(C)C)(N(C)C)=NP(N(C)C)(N(C)C)=N1`, the growth was 99.3% in the test with A549/ATCC NSCLC; 113% with COLO 205 colon; 104% in the test on HT29 colon; 90.3% with SNB-75 CNS; 90% with PC-3 prostate; 107% in the test on SK-MEL-5 melanoma. Also, the growth with SK-MEL-28 melanoma is 107%; in the test with CAKI-1 renal, 79%; with SR leukemia, 92.6%; in the test with RPMI-8226 leukemia it was 98.1%; in the test with OVCAR-3 ovarian, 106%; in the test with HS 578T breast, 114%. In the test on MCF7 breast, the growth was 95.4%.
Regarding `COc1cc(C2(C#N)CCN(C)CC2)cc(OC)c1OC`, the growth was 88.8% in the test with A549/ATCC NSCLC; 107% in the test with COLO 205 colon; 101% in the test on HT29 colon; 84.9% in the test on SNB-75 CNS; 107% in the test with SK-MEL-5 melanoma; 112% in the test on EKVX NSCLC. The growth in the test with CAKI-1 renal was 79.1%; in the test on CCRF-CEM leukemia, 116%; with SR leukemia, 91.2%; in the test on OVCAR-5 ovarian it was 97.5%; in the test with OVCAR-3 ovarian it was 108%; in the test with HS 578T breast it was 100%.
Consider `Cc1ccc(C[As+](c2ccccc2)(c2ccccc2)c2ccccc2)cc1`, for which the growth in the test on NCI-H522 lung was -22% (active); in the test with A549/ATCC NSCLC, 7.2% (active); with SNB-75 CNS, 15.1%; in the test on PC-3 prostate it was 7.95% (active); in the test on SK-MEL-5 melanoma it was -65.3% (active); in the test on SK-MEL-28 melanoma, 37.2%. For the same molecule, the growth in the test on CAKI-1 renal is 60.1%; with OVCAR-5 ovarian, 31.8%; in the test with IGROV1 ovarian it was 9.49% (active); with OVCAR-3 ovarian, 13.9%; in the test with HS 578T breast, 21%; in the test on MCF7 breast it was 9.14% (active).
`O=C(NCc1ccc([N+](=O)[O-])cc1)Nc1ccc(S(=O)(=O)F)cc1`: the growth in the test on A549/ATCC NSCLC was 75%; with COLO 205 colon, 107%; in the test with HT29 colon, 91.9%; in the test with SNB-75 CNS, 86.2%; in the test with PC-3 prostate, 74.6%; in the test on SK-MEL-5 melanoma, 79.9%. The growth is 96% in the test on SK-MEL-28 melanoma; 78% with CAKI-1 renal; 81.4% with CCRF-CEM leukemia; 79.1% in the test with SR leukemia; 68.9% in the test on RPMI-8226 leukemia; 83.9% in the test on OVCAR-5 ovarian. The growth in the test on IGROV1 ovarian was 94.8%; with OVCAR-3 ovarian, 87%.
